Laboratory results published in the supplement of paper PMC11732987, “Enantioselective OTUD7B fragment discovery through chemoproteomics screening and high-throughput optimisation” (Communications Chemistry, 2025).

Columns and labels:
Experiment in all cases: log2 ratio of Biotin-Ahx-Ub-VS probe labelling (fragment/DMSO); higher = less target engagement (more negative = stronger competition), active = hit call of the paper (q ≤ 0.05, log2 ratio ≤ -1)
Settings in all cases: compound concentration: 200 uM; treatment time: 3 h
USP42 = biological target: T1, USP42 (UniProt Q9H9J4)
T1 sequence (whole entry): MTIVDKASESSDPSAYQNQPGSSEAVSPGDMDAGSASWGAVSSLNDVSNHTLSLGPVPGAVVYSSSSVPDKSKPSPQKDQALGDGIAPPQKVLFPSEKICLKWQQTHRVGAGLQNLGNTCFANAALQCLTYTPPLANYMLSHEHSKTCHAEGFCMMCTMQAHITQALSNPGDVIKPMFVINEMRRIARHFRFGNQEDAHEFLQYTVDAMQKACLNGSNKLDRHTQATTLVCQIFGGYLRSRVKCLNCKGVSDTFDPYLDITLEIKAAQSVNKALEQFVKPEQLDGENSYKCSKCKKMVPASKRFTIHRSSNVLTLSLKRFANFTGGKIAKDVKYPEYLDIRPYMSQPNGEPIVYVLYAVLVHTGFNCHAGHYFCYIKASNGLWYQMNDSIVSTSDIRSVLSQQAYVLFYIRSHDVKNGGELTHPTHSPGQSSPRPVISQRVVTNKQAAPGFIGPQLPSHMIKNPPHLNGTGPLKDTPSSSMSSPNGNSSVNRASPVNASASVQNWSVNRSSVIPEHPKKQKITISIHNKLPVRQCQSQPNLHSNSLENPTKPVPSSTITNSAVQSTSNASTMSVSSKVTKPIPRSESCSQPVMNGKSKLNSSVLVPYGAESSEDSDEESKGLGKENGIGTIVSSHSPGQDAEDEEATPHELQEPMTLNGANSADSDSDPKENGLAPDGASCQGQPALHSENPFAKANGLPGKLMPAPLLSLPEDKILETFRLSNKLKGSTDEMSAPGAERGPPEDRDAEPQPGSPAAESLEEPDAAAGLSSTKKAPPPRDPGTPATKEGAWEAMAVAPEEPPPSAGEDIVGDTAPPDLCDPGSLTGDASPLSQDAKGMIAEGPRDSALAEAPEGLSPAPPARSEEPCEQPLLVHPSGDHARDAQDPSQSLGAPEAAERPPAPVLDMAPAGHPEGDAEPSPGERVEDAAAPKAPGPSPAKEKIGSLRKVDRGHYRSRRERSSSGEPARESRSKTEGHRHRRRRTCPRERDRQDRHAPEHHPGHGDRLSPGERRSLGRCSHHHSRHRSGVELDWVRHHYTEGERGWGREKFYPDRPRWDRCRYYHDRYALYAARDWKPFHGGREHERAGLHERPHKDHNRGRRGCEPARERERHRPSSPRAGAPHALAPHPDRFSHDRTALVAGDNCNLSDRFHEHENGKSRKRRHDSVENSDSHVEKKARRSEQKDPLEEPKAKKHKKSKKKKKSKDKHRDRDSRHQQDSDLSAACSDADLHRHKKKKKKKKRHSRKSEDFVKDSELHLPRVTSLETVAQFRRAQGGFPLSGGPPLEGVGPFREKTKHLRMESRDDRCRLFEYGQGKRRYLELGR
Method in brief: (§1)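 In triplicate, 495 µg of HEK293T lysate per sample was incubated with fragment at 200 µM or vehicle for 3 h. Biotin-Ahx-Ub-VS was then added to 0.5 µM final for 1 h, and labelled DUBs were captured with NeutrAvidin, digested with LysC and trypsin, and measured by diaPASEF LC-MS/MS. Data are average log2 fragment/vehicle ratios by unpaired t-test from global-median-normalised Spectronaut label-free quantities, restricted to proteins with ≥2 unique peptides.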

USP46 = USP46 (UniProt P62068)
USP46, sequence (P62068 whole entry): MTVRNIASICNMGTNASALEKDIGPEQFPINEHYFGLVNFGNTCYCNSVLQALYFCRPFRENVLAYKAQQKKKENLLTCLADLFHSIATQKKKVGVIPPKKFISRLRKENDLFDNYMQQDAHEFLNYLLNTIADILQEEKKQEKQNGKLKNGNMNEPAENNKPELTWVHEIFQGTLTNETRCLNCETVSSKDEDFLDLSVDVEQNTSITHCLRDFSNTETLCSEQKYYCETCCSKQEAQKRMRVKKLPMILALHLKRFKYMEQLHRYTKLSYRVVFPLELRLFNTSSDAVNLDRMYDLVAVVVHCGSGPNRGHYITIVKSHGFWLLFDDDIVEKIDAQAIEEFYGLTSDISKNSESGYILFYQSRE
Method in brief: as §1

USP47 = biological target: T2, USP47 (UniProt Q96K76)
T2 sequence (whole entry): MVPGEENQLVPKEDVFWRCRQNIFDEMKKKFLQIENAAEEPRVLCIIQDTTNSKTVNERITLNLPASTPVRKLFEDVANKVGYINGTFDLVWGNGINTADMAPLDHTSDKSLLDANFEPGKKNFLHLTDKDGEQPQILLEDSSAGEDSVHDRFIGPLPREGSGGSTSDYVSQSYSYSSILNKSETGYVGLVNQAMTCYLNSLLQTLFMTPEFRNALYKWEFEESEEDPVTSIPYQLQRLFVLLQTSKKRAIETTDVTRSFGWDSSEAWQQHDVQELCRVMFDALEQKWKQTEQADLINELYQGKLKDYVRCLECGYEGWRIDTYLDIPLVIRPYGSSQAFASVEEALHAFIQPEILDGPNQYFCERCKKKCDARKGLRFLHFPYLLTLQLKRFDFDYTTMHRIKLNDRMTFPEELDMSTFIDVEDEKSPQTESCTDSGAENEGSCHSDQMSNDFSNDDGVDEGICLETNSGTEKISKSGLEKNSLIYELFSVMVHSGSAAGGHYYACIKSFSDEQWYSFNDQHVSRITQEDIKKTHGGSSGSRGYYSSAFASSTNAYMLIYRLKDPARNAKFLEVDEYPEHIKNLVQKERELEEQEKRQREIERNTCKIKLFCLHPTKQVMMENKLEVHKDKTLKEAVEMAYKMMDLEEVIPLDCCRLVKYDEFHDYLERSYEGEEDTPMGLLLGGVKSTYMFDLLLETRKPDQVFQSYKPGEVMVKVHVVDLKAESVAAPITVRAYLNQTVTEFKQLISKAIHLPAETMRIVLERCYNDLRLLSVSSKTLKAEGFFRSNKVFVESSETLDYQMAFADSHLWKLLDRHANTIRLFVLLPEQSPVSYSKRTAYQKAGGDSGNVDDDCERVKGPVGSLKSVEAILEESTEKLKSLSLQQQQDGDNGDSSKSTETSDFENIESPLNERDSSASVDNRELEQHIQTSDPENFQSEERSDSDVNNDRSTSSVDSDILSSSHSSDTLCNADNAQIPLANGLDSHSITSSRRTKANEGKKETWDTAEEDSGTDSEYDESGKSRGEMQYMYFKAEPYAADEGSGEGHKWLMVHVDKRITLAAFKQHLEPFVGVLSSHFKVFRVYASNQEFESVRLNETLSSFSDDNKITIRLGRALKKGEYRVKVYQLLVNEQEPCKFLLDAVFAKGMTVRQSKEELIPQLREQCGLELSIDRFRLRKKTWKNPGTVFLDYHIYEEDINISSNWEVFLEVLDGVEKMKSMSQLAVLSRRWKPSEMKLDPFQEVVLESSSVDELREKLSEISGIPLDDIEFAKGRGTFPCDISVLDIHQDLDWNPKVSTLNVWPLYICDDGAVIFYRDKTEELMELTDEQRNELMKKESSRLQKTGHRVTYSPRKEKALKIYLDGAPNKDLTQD
Method in brief: as §1

USP48 = biological target: T3, USP48 (UniProt Q86UV5)
T3 sequence (whole entry): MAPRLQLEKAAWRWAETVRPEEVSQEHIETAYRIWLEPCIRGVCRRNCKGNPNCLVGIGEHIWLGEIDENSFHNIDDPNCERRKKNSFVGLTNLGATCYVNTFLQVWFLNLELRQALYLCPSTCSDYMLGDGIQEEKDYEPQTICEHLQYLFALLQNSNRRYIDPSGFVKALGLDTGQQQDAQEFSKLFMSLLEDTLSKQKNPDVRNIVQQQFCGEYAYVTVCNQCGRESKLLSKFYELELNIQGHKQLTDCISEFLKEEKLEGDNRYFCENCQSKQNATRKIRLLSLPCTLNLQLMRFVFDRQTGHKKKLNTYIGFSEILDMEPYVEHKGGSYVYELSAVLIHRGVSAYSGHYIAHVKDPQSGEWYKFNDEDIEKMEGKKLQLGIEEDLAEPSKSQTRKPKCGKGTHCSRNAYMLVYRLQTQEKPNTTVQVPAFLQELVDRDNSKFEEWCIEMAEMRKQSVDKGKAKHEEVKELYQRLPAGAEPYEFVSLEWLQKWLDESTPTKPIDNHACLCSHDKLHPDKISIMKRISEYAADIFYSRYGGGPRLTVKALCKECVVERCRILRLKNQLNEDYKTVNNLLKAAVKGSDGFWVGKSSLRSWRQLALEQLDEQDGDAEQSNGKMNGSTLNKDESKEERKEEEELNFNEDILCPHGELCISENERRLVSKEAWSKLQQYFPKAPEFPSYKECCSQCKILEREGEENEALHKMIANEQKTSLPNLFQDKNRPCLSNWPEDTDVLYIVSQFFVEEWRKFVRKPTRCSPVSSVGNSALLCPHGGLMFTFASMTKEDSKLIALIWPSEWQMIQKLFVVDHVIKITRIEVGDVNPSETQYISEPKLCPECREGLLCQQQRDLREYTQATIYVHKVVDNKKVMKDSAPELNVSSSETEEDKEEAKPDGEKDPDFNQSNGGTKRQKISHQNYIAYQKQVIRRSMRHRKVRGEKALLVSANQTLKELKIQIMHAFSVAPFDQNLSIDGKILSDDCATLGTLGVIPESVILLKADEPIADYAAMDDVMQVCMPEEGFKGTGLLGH
Method in brief: as §1

USP5 = biological target: T4, USP5 (UniProt P45974)
T4 sequence (whole entry): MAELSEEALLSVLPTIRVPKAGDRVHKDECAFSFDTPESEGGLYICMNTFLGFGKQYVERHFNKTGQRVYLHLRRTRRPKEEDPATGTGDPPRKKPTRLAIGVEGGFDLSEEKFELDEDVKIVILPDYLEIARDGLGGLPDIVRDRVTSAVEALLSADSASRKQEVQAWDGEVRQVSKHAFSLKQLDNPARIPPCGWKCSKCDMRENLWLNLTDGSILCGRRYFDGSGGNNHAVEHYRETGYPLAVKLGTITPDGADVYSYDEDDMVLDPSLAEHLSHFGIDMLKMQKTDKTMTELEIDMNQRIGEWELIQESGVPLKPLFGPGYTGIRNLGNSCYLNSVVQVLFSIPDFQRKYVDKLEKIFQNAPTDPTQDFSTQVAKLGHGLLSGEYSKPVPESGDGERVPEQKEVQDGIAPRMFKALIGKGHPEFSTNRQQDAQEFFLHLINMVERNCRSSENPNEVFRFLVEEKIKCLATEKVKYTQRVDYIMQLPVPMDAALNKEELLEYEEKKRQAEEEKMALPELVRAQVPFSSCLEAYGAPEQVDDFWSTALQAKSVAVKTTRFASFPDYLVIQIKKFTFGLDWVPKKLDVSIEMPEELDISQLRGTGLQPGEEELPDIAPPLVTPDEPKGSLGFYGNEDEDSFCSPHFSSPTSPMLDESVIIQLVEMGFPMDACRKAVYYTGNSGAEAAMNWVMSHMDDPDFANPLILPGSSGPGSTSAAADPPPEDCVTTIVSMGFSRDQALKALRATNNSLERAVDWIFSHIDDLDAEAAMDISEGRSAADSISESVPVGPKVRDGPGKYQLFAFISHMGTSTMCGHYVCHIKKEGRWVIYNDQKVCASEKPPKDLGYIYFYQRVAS
Method in brief: as §1

USP54 = USP54 (UniProt Q70EL1)
USP54, sequence (Q70EL1 whole entry): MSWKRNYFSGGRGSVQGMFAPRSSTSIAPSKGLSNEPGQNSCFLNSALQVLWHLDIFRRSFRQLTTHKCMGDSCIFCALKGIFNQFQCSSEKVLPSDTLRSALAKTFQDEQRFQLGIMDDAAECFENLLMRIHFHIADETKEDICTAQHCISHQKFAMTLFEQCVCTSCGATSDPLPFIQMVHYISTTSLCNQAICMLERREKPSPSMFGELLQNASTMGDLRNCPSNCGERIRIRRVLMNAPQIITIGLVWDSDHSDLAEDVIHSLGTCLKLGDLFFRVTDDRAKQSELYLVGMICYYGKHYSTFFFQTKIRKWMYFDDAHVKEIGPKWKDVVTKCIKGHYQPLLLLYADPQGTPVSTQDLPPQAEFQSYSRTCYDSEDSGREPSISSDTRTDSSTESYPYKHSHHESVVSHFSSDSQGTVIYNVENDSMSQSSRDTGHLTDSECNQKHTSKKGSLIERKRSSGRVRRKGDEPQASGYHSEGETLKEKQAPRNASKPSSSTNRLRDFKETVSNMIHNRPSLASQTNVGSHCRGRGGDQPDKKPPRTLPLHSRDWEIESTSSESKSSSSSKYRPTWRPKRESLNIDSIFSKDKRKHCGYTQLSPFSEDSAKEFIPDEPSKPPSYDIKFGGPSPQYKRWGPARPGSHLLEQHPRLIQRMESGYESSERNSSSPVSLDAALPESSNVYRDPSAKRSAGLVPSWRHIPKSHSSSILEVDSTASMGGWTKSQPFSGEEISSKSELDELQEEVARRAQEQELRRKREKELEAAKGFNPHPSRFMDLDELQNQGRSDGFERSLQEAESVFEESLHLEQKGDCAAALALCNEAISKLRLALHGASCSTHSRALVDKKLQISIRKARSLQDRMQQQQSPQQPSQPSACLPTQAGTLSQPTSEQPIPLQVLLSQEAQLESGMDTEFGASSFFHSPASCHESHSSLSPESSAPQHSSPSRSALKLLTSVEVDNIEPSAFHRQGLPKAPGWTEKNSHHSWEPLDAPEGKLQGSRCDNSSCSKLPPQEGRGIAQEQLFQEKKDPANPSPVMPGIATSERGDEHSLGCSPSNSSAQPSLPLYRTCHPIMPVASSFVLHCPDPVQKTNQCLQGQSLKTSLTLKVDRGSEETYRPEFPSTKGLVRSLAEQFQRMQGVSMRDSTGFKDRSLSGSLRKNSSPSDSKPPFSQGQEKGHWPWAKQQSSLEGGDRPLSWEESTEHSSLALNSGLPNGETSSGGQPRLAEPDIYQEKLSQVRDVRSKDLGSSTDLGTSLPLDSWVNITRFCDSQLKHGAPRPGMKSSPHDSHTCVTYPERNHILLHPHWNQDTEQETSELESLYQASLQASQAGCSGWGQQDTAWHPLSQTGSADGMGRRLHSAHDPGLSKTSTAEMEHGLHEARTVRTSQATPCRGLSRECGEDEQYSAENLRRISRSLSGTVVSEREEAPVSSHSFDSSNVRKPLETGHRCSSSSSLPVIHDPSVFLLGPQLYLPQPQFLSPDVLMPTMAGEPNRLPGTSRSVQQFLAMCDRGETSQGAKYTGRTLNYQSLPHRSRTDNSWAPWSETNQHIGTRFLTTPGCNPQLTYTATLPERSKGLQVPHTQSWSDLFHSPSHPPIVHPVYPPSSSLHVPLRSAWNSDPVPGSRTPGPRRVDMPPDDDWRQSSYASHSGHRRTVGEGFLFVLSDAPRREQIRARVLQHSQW
Method in brief: as §1

USP7 = USP7 (UniProt Q93009)
USP7, sequence (Q93009 whole entry, looked up): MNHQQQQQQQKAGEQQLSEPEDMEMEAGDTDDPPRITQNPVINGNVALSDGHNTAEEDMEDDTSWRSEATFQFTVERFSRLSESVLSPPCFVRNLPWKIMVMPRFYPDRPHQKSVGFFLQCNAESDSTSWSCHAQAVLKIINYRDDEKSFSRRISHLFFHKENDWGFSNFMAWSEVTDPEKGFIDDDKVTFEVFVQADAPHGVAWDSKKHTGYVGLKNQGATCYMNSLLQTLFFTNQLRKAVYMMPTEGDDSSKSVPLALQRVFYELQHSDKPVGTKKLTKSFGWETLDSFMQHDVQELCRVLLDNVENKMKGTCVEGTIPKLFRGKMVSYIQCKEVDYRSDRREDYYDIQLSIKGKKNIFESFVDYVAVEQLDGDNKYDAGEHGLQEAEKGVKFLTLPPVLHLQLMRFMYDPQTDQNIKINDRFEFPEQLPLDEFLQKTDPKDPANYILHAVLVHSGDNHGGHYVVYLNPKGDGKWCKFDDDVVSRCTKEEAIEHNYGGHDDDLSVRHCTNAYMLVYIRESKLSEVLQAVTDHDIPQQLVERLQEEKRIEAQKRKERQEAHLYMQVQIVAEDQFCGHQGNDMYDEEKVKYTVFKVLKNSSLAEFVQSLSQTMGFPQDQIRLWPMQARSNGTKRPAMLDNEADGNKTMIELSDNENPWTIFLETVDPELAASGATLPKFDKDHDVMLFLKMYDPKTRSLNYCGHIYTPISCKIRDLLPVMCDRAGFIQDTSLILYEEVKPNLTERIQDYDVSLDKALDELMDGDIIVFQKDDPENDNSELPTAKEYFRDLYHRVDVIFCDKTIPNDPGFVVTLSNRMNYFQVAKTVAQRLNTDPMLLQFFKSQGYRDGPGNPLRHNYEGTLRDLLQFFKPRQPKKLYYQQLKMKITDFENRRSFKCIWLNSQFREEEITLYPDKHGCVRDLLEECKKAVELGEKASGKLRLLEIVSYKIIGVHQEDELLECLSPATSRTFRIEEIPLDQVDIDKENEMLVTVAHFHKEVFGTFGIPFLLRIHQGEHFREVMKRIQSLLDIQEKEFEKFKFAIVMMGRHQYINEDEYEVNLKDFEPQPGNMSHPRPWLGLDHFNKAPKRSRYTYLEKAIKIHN
Method in brief: as §1

USP8 = biological target: T5, USP8 (UniProt P40818)
T5 sequence (whole entry): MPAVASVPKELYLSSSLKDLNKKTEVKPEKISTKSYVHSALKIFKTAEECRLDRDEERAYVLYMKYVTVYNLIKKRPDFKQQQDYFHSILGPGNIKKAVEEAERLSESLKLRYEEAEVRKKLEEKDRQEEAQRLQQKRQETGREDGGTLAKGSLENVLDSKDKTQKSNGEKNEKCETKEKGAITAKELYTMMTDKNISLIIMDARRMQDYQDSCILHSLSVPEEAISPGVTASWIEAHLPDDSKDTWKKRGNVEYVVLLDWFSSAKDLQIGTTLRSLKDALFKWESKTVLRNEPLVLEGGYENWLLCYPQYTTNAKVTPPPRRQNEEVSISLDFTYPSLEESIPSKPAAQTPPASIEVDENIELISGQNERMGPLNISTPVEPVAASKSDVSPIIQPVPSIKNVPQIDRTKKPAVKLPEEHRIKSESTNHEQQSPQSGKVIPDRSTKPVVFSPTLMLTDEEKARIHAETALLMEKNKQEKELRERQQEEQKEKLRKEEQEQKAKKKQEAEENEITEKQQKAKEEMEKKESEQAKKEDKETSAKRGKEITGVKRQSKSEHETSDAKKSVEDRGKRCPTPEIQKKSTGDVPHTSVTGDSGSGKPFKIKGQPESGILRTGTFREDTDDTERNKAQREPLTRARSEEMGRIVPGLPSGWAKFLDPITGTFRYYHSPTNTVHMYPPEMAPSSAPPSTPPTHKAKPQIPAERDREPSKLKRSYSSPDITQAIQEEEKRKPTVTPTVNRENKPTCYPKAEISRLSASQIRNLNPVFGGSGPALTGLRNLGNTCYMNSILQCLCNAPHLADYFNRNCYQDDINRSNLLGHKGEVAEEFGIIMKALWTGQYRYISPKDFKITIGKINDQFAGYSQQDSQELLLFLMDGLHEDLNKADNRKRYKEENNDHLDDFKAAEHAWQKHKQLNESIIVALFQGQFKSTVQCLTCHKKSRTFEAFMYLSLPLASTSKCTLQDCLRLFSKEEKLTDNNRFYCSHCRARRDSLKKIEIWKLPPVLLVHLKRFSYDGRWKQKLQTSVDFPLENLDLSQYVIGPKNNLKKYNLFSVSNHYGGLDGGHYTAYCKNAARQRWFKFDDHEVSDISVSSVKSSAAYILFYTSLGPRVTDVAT
Method in brief: as §1

Measured: log2 ratio of Biotin-Ahx-Ub-VS probe labelling

O=C(CCl)N1CCC(c2ccn[nH]2)C1 (stereo not drawn)
inactive: USP42 -0.237 | USP46 -0.0632 | USP47 -0.0366 | USP48 -0.675 | USP5 -0.0093 | USP54 -0.0323 | USP7 -0.384 | USP8 -0.487
